Experimental data reported in PubChem BioAssay (Tox21).
Results filed as inconclusive are left out. Active and inactive are the calls of the source. Calls follow the shape of the dose curve; as a rule, active = well fitted activation curve with a large enough effect; inconclusive = small, poorly fitted or top-dose-only effect; inactive = flat fitted curve, though single readings scatter.

experiment: qHTS assay to identify small molecule phospholipidosis (PLD) inducers (AID 1259344); conditions: HepG2 phospholipidosis, LipidTOX Red imaging, 24 h; series mostly up to 38.3 µM; PLD induction: at the top concentration
From the text: National Center for Advancing Translational Sciences [NCATS]
Drug-induced Phospholipidosis (PLD) caused by cationic amphiphilic drugs is characterized by the appearance of unicentric or multicentric-lamellar bodies when viewed under electron microscope. Electron microscopy is the gold standard method for PLD detection, however, this method is time-consuming and labor intensive, making it unsuitable for evaluating a large set of compounds. A cell-based phospholipidosis assay has been developed using the LipidTox reagent in HepG2 cells and miniaturized into a 1536-well plate format. Drug induced phospholipid accumulation is stained with the LipidTox dyes in red color which then is determined using an automated high content screening system.
HepG2 cells are dispensed at 900 cells/3 uL/well into Collagen I-coated 1536-well black-wall/clear-bottom assay plates (Greiner Bio-One, Monroe, NC) using the Multidrop Combi 8 channel dispenser (Thermo Fisher, Waltham, MA, USA). The assay plates are incubated at 37 C for 4 hours to allow the cell attachment. 3 uL of 1:500 LipidTOX Red dye is added using the dispenser, and then 23 nL compounds are added via a Wako Pintool station (Wako Automation, San Diego, CA). Amiodarone, a known PLD inducer, was used as a positive control and DMSO was used as a negative control. The assay plates were then incubated at 37 C for 24 hours.
For fixations, 4 uL of 8% paraformaldehyde fixative solution containing 10 ug/mL Hoechst 33342 in Dulbecco's phosphate-buffered saline (DPBS) is added using a Kalypsys washer/dispenser (Kalypsys, San Diego, CA, USA). After incubation at room temperature for 30 min, the assay plates are washed once with DPBS using a Kalypsys washer/dispenser. The assay plates are then sealed and stored at 4 C before imaging. The fluorescence intensities (595 nm excitation, 615 nm emission for LipidTOX; 352 nm excitation, 461 nm emission for Hoechst 33342) are measured using an ImageXpress Micro Widefield High Content Screening System (Molecular Devices, Sunnyvale, CA, USA) with a 20x Plan Fluor objective. Images are acquired for one site in each well and analyzed with the MetaXpress software (Molecular Devices) using the Transfluor module. Several algorithmic outputs, such as pit count per well, pit count per cell, pit integrated intensity per well, and pit integrated intensity per cell, are used for quantitative image analysis for PLD.
% is scaled to controls: 0 for no effect and ±100 for the full control effect.

SMILES	PLD induction	outcome
O=P(O)(O)OCC(O)CO (stereo not given)	-3.43% (inactive)	–
CC(C)(CO)[C@@H](O)C(=O)NCCCO	-0.897% (inactive)	–
Cc1c(C(C)C)c(=O)n(-c2ccccc2)n1C	0.513% (inactive)	–
O=C(O)c1ccccc1C(=O)Nc1ccc(S(=O)(=O)Nc2nccs2)cc1	-0.368% (inactive)	–
O=C(/C=C/c1ccccc1)NCCO	-0.603% (inactive)	–
NCCc1ccn[nH]1	-0.596% [at 15.5 µM] (inactive)	–
COc1cc2c3cc1Oc1cc(ccc1O)C[C@@H]1c4c(cc(OC)c(O)c4Oc4ccc(cc4)C[C@@H]3N(C)CC2)CC[N+]1(C)C	3.77% (inactive)	–
CCCCCCCC/C=C\CCCCCCCC(=O)OC[C@@H](O)[C@H]1OC[C@H](O)[C@H]1O	-1.48% (inactive)	–
F[Si-2](F)(F)(F)(F)F	1.89% (inactive)	–
O=C(O)Cc1cccc(-c2cc(CCCCCCc3ccc(O[C@H]4O[C@H](CO)[C@@H](O)[C@H](O)[C@@H]4O)c(-c4cccc(CC(=O)O)c4)c3)ccc2O[C@H]2O[C@H](CO)[C@@H](O)[C@H](O)[C@@H]2O)c1	-1.79% (inactive)	–
O=c1cc(O)c(Cl)c[nH]1	-0.924% (inactive)	–
Cc1cccc(Nc2ccncc2S(=O)(=O)NC(=O)NC(C)C)c1	1.17% [at 15.5 µM] (inactive)	–
CC(=O)c1ccc(OCC(=O)N2CCCCC2)cc1	-6.28% (inactive)	–
Nc1c(NC/C=C\COc2cc(CN3CCCCC3)ccn2)c(=O)c1=O	-3.5% (inactive)	–
CCNC(=O)NCCCOc1cccc(CN2CCCCC2)c1	-3.04% (inactive)	–
NS(=O)(=O)c1cc2c(cc1Cl)NC(C(Cl)Cl)NS2(=O)=O (stereo not given)	-0.488% [at 15.5 µM] (inactive)	–
Nc1ccc(S(=O)(=O)Nc2ccccn2)cc1	-0.47% [at 15.5 µM] (inactive)	–
CCCCCC1Nc2cc(C(F)(F)F)c(S(N)(=O)=O)cc2S(=O)(=O)N1 (stereo not given)	-7.02% (inactive)	–
CNCc1ccccc1	-0.475% (inactive)	–
CC(=O)OCC(=O)[C@@]1(O)[C@H](OC(C)=O)C[C@H]2[C@@H]3CCC4=CC(=O)C=C[C@]4(C)[C@@]3(F)[C@@H](O)C[C@@]21C	1.8% (inactive)	–

SMILES	PLD induction	outcome
COc1ccc(NS(=O)(=O)c2ccc(N)cc2)nn1	-0.819% [at 15.5 µM] (inactive)	–
C[C@@H]1C[C@H]2[C@@H]3C[C@H](F)C4=CC(=O)C=C[C@]4(C)[C@@]3(F)[C@@H](O)C[C@]2(C)[C@@]1(O)C(=O)CO	6.38% [at 15.5 µM] (inactive)	–
Cc1ccccc1N1CCN(CCc2nnc3n2CCCC3)CC1	-0.663% (inactive)	–
C[C@H]1O[C@H](O[C@H]2[C@H](O)[C@@H](O)[C@@H](O[C@H]3[C@H](O)[C@@H](O)[C@H](O)O[C@@H]3CO)O[C@@H]2CO)[C@H](O)[C@@H](O)[C@@H]1N[C@H]1C=C(CO)[C@@H](O)[C@H](O)[C@H]1O	-1.57% (inactive)	–
O=C(CN1CCN(Cc2ccc3c(c2)OCO3)CC1)N1c2ccccc2Sc2ccccc21	17.2% (inactive)	–
Cc1ccc(S(=O)(=O)NC(=O)NC2CCCCCCC2)cc1	-1.24% (inactive)	–
Nc1ccc(S(=O)(=O)NC(=O)c2ccccc2)cc1	-0.553% [at 15.5 µM] (inactive)	–
O=C(O)CCNC(=O)c1ccccc1	-0.0726% (inactive)	–
C1CCN2C[C@@H]3C[C@@H](CN4CCCC[C@@H]34)[C@H]2C1	1.2% [at 15.5 µM] (inactive)	–
COc1ccc(/C=N/NC(=O)c2ccncc2)cc1OC	-0.0091% (inactive)	–
O=C(Oc1ccccc1C(=O)O)c1ccccc1O	0.594% (inactive)	–
O=C(O)C(=O)Nc1cccc(-c2nn[nH]n2)c1	-1.93% (inactive)	–
CN=C(NC#N)NCCSCc1csc(N=C(N)N)n1	-0.193% (inactive)	–
O=c1[nH]c(=O)c2[nH]c(=O)[nH]c2[nH]1	–	inactive
CCCCCCCCCCCCCCCC(=O)NCCO	0.0237% (inactive)	–
CCC(=O)c1ccc(O)cc1	-0.473% (inactive)	–
Cc1ncc([N+](=O)[O-])n1CC(O)CCl (stereo not given)	-0.705% [at 15.5 µM] (inactive)	–
CC(=O)N(CC(O)CO)c1c(I)c(C(=O)NCC(O)CO)c(I)c(C(=O)NCC(O)CO)c1I (stereo not given)	-0.786% (inactive)	–
O=C1CC[C@H](C(=O)N2CCCCC2)N1	-3.02% (inactive)	–
COCC(=O)Nc1c(I)c(C(=O)NCC(O)CO)c(I)c(C(=O)N(C)CC(O)CO)c1I (stereo not given)	-0.846% [at 15.5 µM] (inactive)	–
